uPA generation: qHTS for Inhibitors of Cell Surface uPA Generation; cell surface uPA generation assay, qHTS; Potency, µM (titrated, usually from 38.3 µM), for the others: top-dose activity change, negative = inhibition, hits mostly inhibitors; 330,000 tested, 0.31% active; AID 540303, 2011; active = well fitted inhibition curve with a large enough effect; inconclusive = small, poorly fitted or top-dose-only effect; inactive = no such curve, though single readings can be large or run the other way; tested in mouse RAW 264.7 cells; note: potency is the fitted concentration of half-maximal effect; % is set by controls: 0 for no effect and ±100 for the full control effect; nearly all actives have a fitted effect of over 55% in size
Six1-Eya2 inh: qHTS Assay for Inhibitors of the Six1/Eya2 Interaction; Homeobox protein SIX1 (Homo sapiens) + Protein phosphatase EYA2 (Homo sapiens), …; 360,000 tested, 0.56% active; activity change, % (test concentration not listed); AlphaScreen GST-Six1/His-Eya2 binding, biochemical; hits give low values; AID 651725, 2012; note: % is set by controls: 0 for no effect and ±100 for the full control effect
Target sequence (O00167 whole entry, looked up): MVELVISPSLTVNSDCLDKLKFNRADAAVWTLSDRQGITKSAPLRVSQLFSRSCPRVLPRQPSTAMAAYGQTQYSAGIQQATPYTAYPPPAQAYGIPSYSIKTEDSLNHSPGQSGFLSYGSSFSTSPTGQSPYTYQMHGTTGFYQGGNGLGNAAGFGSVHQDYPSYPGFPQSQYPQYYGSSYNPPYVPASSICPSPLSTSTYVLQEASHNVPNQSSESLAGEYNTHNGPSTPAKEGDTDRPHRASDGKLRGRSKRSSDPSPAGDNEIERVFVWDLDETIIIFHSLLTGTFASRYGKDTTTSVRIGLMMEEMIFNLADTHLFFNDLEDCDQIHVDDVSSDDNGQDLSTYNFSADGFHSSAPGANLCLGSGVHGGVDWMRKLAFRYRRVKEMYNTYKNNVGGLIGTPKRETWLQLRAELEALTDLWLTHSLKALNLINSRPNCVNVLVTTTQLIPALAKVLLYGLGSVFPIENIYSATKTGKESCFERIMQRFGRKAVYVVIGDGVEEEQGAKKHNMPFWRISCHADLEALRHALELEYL
Target sequence (Q15475 whole entry, looked up): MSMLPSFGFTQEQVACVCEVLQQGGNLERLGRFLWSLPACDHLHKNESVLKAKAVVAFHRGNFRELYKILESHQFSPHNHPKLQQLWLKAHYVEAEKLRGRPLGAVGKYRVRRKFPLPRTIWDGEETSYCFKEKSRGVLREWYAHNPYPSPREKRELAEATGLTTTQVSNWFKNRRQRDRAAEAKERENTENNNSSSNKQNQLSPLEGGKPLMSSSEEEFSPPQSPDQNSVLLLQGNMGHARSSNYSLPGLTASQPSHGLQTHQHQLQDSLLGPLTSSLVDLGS
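Homogeneous AlphaScreen proximity assay pairing GST-Six1 with His-tagged Eya2 (added as 5X mix: 250 nM and 500 nM) in 50 mM Tris pH 8.0, 300 mM NaCl, 1 mM TCEP. Glutathione donor and nickel acceptor beads; 1 h, 37 °C, dark.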
MBNL1 CUG block: qHTS Assay for Inhibitors of MBNL1-poly(CUG) RNA binding; TR-FRET MBNL1-His/biotin-(CUG)12 binding, 665/545 ratio; Muscleblind-like protein 1 (Homo sapiens), Q9NR56; Potency, µM (titrated, usually from 57.5 µM), for inactives: at the highest dose activity change, negative = inhibition, actives largely listed as inhibitors; 280,000 tested, 0.036% active; active = well fitted inhibition curve with a large enough effect in the signal ratio, with a control signal flat, not every such curve was filed as active; inconclusive = small, poorly fitted or top-dose-only effect, or effect the other way, or a change in a side signal; inactive = no such curve, though single readings can be large or run the other way; the % refers to the signal ratio; note: potency is the fitted concentration of half-maximal effect; % is set by controls: 0 for no effect and ±100 for the full control effect
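Compounds (final 92 nM to 58 uM) are added to His-tagged MBNL1 and biotin-(CUG)12, then terbium anti-His antibody and streptavidin-XL665 (5 nM final). After 60 min at room temperature, the 665/545 nm ratio is read.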
CtBP-E1A inh: qHTS Assay for Inhibitors of the CtBP/E1A Interaction | AID 651724, 2012 | activity change, % (concentration not given with the values) | CtBP / adenovirus E1A interaction (AlphaScreen) | 340,000 tested, 0.49% active | AlphaScreen GST-E1A/His-CtBP binding, 1536-well; hits give low values; note: % is set by controls: 0 for no effect and ±100 for the full control effect
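GST-E1A and His-tagged CtBP (125 nM each as 5X stock) were preincubated with pin-transferred compound for 2 h at 37 °C in the dark, then glutathione donor and nickel acceptor beads were added for 1 h before AlphaScreen reading.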
Mito fusion yeast: qHTS Assay for Small Molecule Inhibitors of Mitochondrial Division or Activators of Mitochondrial Fusion; Potency, µM (doses to about 46.1 µM), without a hit: top-dose growth rescue (activation), actives largely listed as activators; 320,000 tested, 0.23% active; S. cerevisiae fusion-defective mutant growth rescue, CellTiterGlo 48 h; active = well fitted activation curve with a large enough effect; inconclusive = small, poorly fitted or top-dose-only effect; inactive = no such curve, though single readings can be large or run the other way; note: potency is the fitted concentration of half-maximal effect; % of control where 0% means no effect; nearly all actives have a fitted effect of over 45% in size
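Luminescent cell viability in 1536-well qHTS format served as the measure of rescued growth in ts fusion-mutant S. cerevisiae cultured on non-fermentable YPEG for 48 hours at 37C.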
Active calls of the source: *; ? = inconclusive; . = no result shown; [ ] = remark or other dose. A selection: hits, their analogues and other compounds. The true share with any hit is near 1.1%. Cut-off read from the data, not from the text of the source, unless noted: active = activity change below about -65%; inconclusive = mostly about -30% to -63%; inactive = weaker than that.

SMILES | uPA generation | Six1-Eya2 inh | MBNL1 CUG block | CtBP-E1A inh | Mito fusion yeast
Cc1ccccc1-c1nn[nH]n1 | . | 4 | -10% | 9 | -1%
O=C(O)COc1ccccc1/C=C1\SC(=S)N(NC(=O)c2ccccc2O)C1=O | -2% | -73* | . | -81* | 1%
Cc1ccc(-n2nc3cc(C)c(NC(=O)COc4ccccc4)cc3n2)cc1 | . | . | . | . | -1%
O=C(Nc1ccc2c(c1)nc1n2CCN(Cc2ccccc2)C1)c1cccs1 | -1% | -80* | 0% | -87* | -3%
O=C1c2ccccc2C(=O)c2c(NCc3cccnc3)cccc21 | 7% | ? | ? | -8 | -6%
O=C(CNc1ccc2ccccc2c1)N/N=C/c1cc2ccccc2nc1Cl | 1% | -16 | ? | -17 | 14µM*
Cc1ccc(S(=O)(=O)N2[C@@H](c3ccc(Br)cc3)C(C(=O)O)=CC[C@H]2c2cccs2)cc1 | -13% | 2 | . | 0 | .
Cc1ccc(-c2nn(-c3ccccc3)cc2/C=C2\SC(=S)N(CC(=O)O)C2=O)cc1 | 19% | -1 | 4% | . | 1%
CCNC(=S)NNC(=O)c1ccccc1Cl | 5% | 10 | . | 9 | -8%
Cc1onc(-c2ccccc2)c1C(=O)N/N=C/c1ccc([N+](=O)[O-])s1 | -7% | -19 | ? | -2 | 11µM*
O=C(Nc1ccccc1OC(=O)c1ccccc1)c1ccccc1 | 11µM* | 1 | . | 5 | .
Cc1c(N=NC2=C(O)CCCC2=O)c(=O)n(-c2ccccc2)n1C | -7% | -79* | ? | -92* | -2%
O=C(CCS(=O)(=O)c1ccc(F)cc1)Nc1nc(-c2ccccn2)cs1 | -6% | -76* | 0% | . | 4%
CC1NC(=O)NC1CCCCCC(=O)Nc1ccc(F)cc1 (stereo not given) | 2% | 5 | 0.1µM* | 8 | 8%
Cn1c2ccccc2c2cc([N+](=O)[O-])ccc21 | 2% | -4 | 34% | 1 | 0%
O=C(O)CCNc1cc(N2CCN(C(=O)c3ccco3)CC2)c2noc3c2c1C(=O)c1ccccc1-3 | -2% | -74* | ? | -85* | -18%
CCOc1ccccc1C1CC(=O)Nc2cc(C)c(C)cc21 (stereo not given) | 7.1µM* | 1 | -4% | . | 3%
CCOC(=O)C1C(C(=O)OCC)C(C)(C)C1N(C)C (stereo not given) | . | 3 | . | 1 | .
O=C(Oc1ccc(C(=S)N2CCOCC2)cc1)c1ccccc1 | 0% | ? | -3% | -16 | -5%
Cc1nnc(N/N=C/c2ccccc2O)n1N | -10% | -78* | 4% | -87* | 9%
COC(=O)C1CCN(C2CN(Cc3ccc([N+](=O)[O-])cc3)S(=O)(=O)C2)CC1 (stereo not given) | . | -1 | . | 6 | .
NC(=O)c1cc(Cl)ccc1OCC(=O)Nc1ccc2c(c1)OCO2 | 6.3µM* | -11 | . | . | 3%
C[C@H](O)[C@@H]1CN2CCc3c([nH]c4ccccc34)[C@@H]2C[C@@H]1N(C)C(=O)OCc1ccccc1 | . | -12 | . | -23 | .
O=C(Cn1nnc(-c2ccc(N3CCOCC3)cc2)n1)OC1CCCCC1 | 1% | 19 | 3% | 0 | -4%
N#Cc1ccc(CN2CCN(C(=O)C3CC(=O)N(c4ccc5c(c4)OCCO5)C3)CC2)cc1 (stereo not given) | . | -6 | . | 4 | .
SMILES | uPA generation | Six1-Eya2 inh | MBNL1 CUG block | CtBP-E1A inh | Mito fusion yeast
Cc1cc2c(c(=O)o1)C1O[C@](c3ccsc3)(Cc3ccccc31)O2 | . | . | -3%[11.5 µM] | . | -1%[9.22 µM]
O=C(Nc1nc(-c2ccccn2)cs1)c1ccco1 | -11% | -79* | 33% | -93* | -10%
COc1cccc2nc3cc(C)c(C)cc3nc12 | 3.2µM* | -11 | ? | . | -39%
CC(=NNc1nc2ccccc2s1)c1ccncn1 | 5% | ? | . | -78* | .
O=C(Nc1nc(-c2ccc(S(=O)(=O)N3CCCC3)cc2)cs1)c1cccs1 | -6% | -73* | 21% | -75* | 29%
CCOC(=O)C1=C(C)N=c2s/c(=C/c3cccc([N+](=O)[O-])c3O)c(=O)n2C1c1cc(OC)c(OC)c(OC)c1 (stereo not given) | -4% | -70* | ? | -80* | 9%
C[C@H]1CC2C3CCC4=CC(=O)C=C[C@]4(C)[C@@]3(Cl)[C@@H](O)C[C@]2(C)[C@@]1(O)C(=O)CO (stereo not given in full) | . | . | . | . | -2%
C(=N\Nc1nc2ccccc2[nH]1)/c1ccccc1 | -7% | -2 | 10% | -1 | 1%
Cc1cc(Nc2ccccc2C(=O)O)n(-c2ccc([N+](=O)[O-])cc2)n1 | 6% | -81* | ? | . | -2%
Oc1ccc(O)c(C=NNC(=S)NC2CC3CC2C2C=CCC32)c1 (stereo not given) | . | ? | . | -9 | .
COc1cc2c(cc1OC)-c1cc(Nc3ccc(C)cc3)nc(=O)n1CC2 | 0% | ? | 1% | . | -2%
COc1ccc2ccccc2c1C(=O)/C=C\c1ccoc1 | -7% | 3 | -14%[11.5 µM] | 12 | 10µM*
Cc1nnc2sc(SCC(=O)Nc3ccc(Cl)cc3)nn2c1=O | 1% | ? | 12% | -88* | 11%
Cc1ccc(S(=O)(=O)N2[C@H](CC(=O)c3ccc(Cl)c(Cl)c3)OC[C@@H]2C(C)C)cc1 | . | 15 | . | -2 | .
Cc1nnsc1C(=O)N/N=C/c1ccc2ccccc2c1O | -10% | -87* | 21% | -71* | -4%
O=C(NCC1COc2ccccc2O1)c1cccc(S(=O)(=O)N2CCN(c3ccccc3)CC2)c1 (stereo not given) | -24% | -11 | . | -1 | 21%
Cn1c2cc(Br)sc2c2cnn(Cc3c(F)cccc3F)c(=O)c21 | . | . | . | . | 3%
COc1ccc(N/C=C/C(=O)c2ccccc2)cc1 | 10µM* | 7 | 16% | . | -1%
Cc1ccc(C2(c3noc(CN(C)Cc4cccnc4)n3)CCCC2)cc1 | -4% | 0 | -13% | . | 28µM*
CCOC(=O)c1ccc(NC(=O)CSc2ccc3ccccc3n2)cc1 | . | . | . | . | -6%
CCc1nc2c(OCc3ccc(Cl)cc3)cccn2c1N(C)C(=O)c1ccncc1 | . | -16 | . | -1 | .
CC1(C)N=c2ccc([N+](=O)[O-])c(N)c2=[N+]1[O-] | 10µM* | -15 | ? | -10 | -9%
CCCCCNC(=O)C(c1ccc(C(F)(F)F)cc1)n1c(=O)c(-c2ccco2)nc2ccccc21 (stereo not given) | . | -12 | . | -2 | .
